Test results as given in PubChem BioAssay AID652062 (Broad Institute, 2013).
The whole screen tested about 1,400 compounds, of which about 1,100 (79%) were called active.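 Rule for the calls: active = fitted half-maximal concentration of a falling signal no higher than twice the top valid dose in every test run; inconclusive = runs disagree, or flat partial inhibition, or poor fit; inactive = every run inactive: flat, wrong direction, or potency beyond limit.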 So high a share suggests a set chosen from earlier hits. The list is a sample of the results. Potency and affinity values are given separately.

assay: HIV-1 AD8 envelope cell-cell fusion blockers – cherry-pick, dose response (AID 652062); conditions: HeLa-AD8 Env / CEM-CCR5 cell fusion, luciferase; at 35 µM (top of the series) unless noted

SMILES	activity change, negative = inhibition
CCOc1ccc(NC2c3ccccc3C(=O)N2Cc2ccco2)cc1 (stereo not drawn)	51.2%
CCN(CC)S(=O)(=O)c1ccc(NC2c3ccccc3C(=O)N2Cc2ccc3c(c2)OCO3)cc1 (stereo not drawn)	-25.4%
O=C(Nc1cccc(F)c1)c1cc(S(=O)(=O)N2CCC(C(=O)O)CC2)ccc1F	43.8%
O=C(Nc1ccc(Cl)cc1)C1CCCN(C2=NS(=O)(=O)c3ccccc32)C1 (stereo not drawn)	-27% [at 16 µM]
C[C@H](CO)N1C[C@H](C)[C@@H](CN(C)C(=O)Nc2cccc3ccccc23)OCCCC[C@H](C)Oc2ccc(N(C)C)cc2C1=O	-37.4%
Cc1noc(C)c1NC(=O)N(C)C[C@H]1OCCCC[C@H](C)Oc2ccc(NC(=O)c3ccccc3)cc2C(=O)N([C@H](C)CO)C[C@@H]1C	107%
O=C(N/N=C/c1ccc(-n2ccnc2)cc1)c1cccs1	91.2%
Clc1ccc2c(c1)C1=C(C(c3ccncc3)O2)C(c2ccc(Br)cc2)n2ncnc2N1 (stereo not drawn)	285% [at 16 µM]
NC(Cc1ccc(F)cc1)c1csc(Nc2ccc(C(F)(F)F)cn2)n1 (stereo not drawn)	-26.6% [at 16 µM]
Cc1cccc(/C=N\Nc2cn[nH]c(=O)c2Cl)c1	183%
COc1ccc(OC)c(CN2C(=O)c3ccccc3C2c2nnnn2-c2c(C)cccc2C)c1 (stereo not drawn)	-4.67%
COc1ccc(CCN2C(=O)c3[nH]nc(-c4ccccc4O)c3C2c2cccc(O)c2)cc1OC (stereo not drawn)	4.61%
CN(C(=O)c1cccc(NC(=O)Cc2cccc(NC(=O)C3CCCN(C(=O)C4CCC4)C3)c2)c1)C1CCC1 (stereo not drawn)	49.5%
COc1ccc(-c2nnc(Nc3nc4c(OC)cccc4s3)o2)cc1	-27.2%
O=C(Cc1ccncc1)N[C@H]1CC[C@@H](CCn2cc(-c3ccccc3F)nn2)O[C@@H]1CO	-16.3%
O=C(Nc1cccc(F)c1)N[C@@H]1CC[C@H](CCNS(=O)(=O)c2cccc(Cl)c2)O[C@H]1CO	101%
O=C(CCN1CCCCC1)N[C@H]1CC[C@H](CCn2cc(-c3ccccc3)nn2)O[C@@H]1CO	-27.5%
O=C(CCN1CCCCC1)N[C@@H]1CC[C@@H](CCn2cc(-c3ccccc3)nn2)O[C@@H]1CO	-17.1%
COc1ccccc1S(=O)(=O)n1cc(Cc2ccccc2)c(N)n1	-17%

SMILES	activity change, negative = inhibition
O=C(C[C@@H]1CC[C@@H](NC(=O)c2ccncc2)[C@H](CO)O1)NCCc1ccncc1	38.7%
COc1ccc(Nc2cc(C)nc(NCc3ccccc3)n2)cc1	-69.2%
C[C@@H]1CN([C@@H](C)CO)C(=O)c2cccc(NC(=O)c3ccc(-c4nccs4)cc3)c2O[C@H]1CN(C)CC1CC1	28.5%
C[C@@H]1CN([C@@H](C)CO)C(=O)c2cccc(NC(=O)c3cnccn3)c2O[C@H]1CN(C)Cc1ccc(Cl)c(Cl)c1	142% [at 16 µM]
C[C@@H]1CN([C@H](C)CO)C(=O)c2cccc(NC(=O)c3ccncc3)c2O[C@@H]1CN(C)Cc1ccc(C(=O)O)cc1	3.82%
Cc1onc(-c2ccccc2)c1C(=O)OCCOc1cccc(Cl)c1	-18.8%
CC1(C)N=C(N)N=C(N)N1CCCCc1ccccc1	3.6%
CS(=O)(=O)N1CCN(c2ccccc2NC(=O)C(c2ccccc2)c2ccccc2)CC1	38.4%
O=C(O)C[C@@H]1C=C[C@H](NC(=O)Nc2ccccc2)[C@H](CO)O1	-16.5%
O=C(O)C[C@@H]1CC[C@@H](NC(=O)c2ccncc2)[C@H](CO)O1	28.7%
O=C(O)C[C@@H]1C=C[C@@H](NC(=O)Nc2ccccc2)[C@H](CO)O1	11.3%
Cc1cccc(C)c1N(CC(O)Cn1c2ccccc2c2ccccc21)S(C)(=O)=O (stereo not drawn)	16%
COc1ccccc1C#Cc1ccc2c(c1)O[C@@H](CN(C)Cc1ccncc1)[C@H](C)CN([C@H](C)CO)S2(=O)=O	10.1% [at 16 µM]
C[C@@H]1CN([C@H](C)CO)S(=O)(=O)c2ccc(-c3ccncc3)cc2O[C@@H]1CN(C)Cc1ccc(Oc2ccccc2)cc1	160%
Cc1ccc(-c2ccc3c(c2)O[C@@H](CN(C)Cc2cccnc2)[C@H](C)CN([C@H](C)CO)S3(=O)=O)cc1	-56.7%
COc1ccccc1CN1C(=O)CN(C2CCCCCC2)C(=O)C1c1ccc(F)cc1 (stereo not drawn)	20.3%
Cc1ccc(-n2nc3c(c2NC(=O)c2ccco2)CS(=O)C3)cc1 (stereo not drawn)	-28.9%
COc1ccccc1CN(C)C(=O)CN1CCN(C(=O)c2cccs2)CC1	-1.14%
O=C(C[C@@H]1C[C@@H]2c3cc(NC(=O)C4CCC4)ccc3O[C@@H]2[C@@H](CO)O1)NCc1ccc2c(c1)OCO2	48.6%
